# V-ATPase pHluor: regulators of yeast V-ATPase proton transport; S. cerevisiae, pHLuorin cytosolic pH fluorescence; response, % at 10 µM; actives 0.37% (n = 350,000); in the data active = response mostly above about 7.3%, no sharp cut-off; inactive = mostly below about 5.4%; note: actives read high
# TIM10 inh: growth inhibitors of TIM10 yeast strain. S. cerevisiae TIM10 strain growth, BacTiter-Glo luminescence, 24 h. inhibition, % at 10 µM. actives 1.4% (n = 330,000). AID 463195;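 active = inhibition of 40% or more at the single tested concentration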;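 note: wild-type TIM10 isogenic control strain grown at permissive 25 °C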
# NALP3 yeast inh: inhibitors of NALP3 inflammasome in yeast. Yeast reconstituted NLRP3/ASC/caspase-1, beta-gal luminescence, 24 h. inhibition, % at 10 µM. actives 0.39% (n = 330,000). AID 2825;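 active = inhibition of 50% or more; inactive = inhibition below 50%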;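 note: plate controls were induced DMSO wells for no effect and uninduced yeast grown without galactose for full effect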
# tim10-1 inh: growth inhibitors of tim10-1 mutant yeast | inhibition, % at 20 µM | S. cerevisiae tim10-1 ts strain growth, BacTiter-Glo, 24 h | actives 2.2% (n = 330,000);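 active = inhibition of at least 40%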;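 note: mutant grown at 25 °C; 0% = DMSO wells with yeast and 100% = wells holding no yeast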
# tim23-1 inh: tim23-1 yeast growth inhibition | AID 463212 | actives 1.3% (n = 330,000) | inhibition, % at 20 µM | S. cerevisiae tim23-1 growth, BacTiter-Glo luminescence, 24 h;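 active = growth inhibition of the mutant yeast at or above 50%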;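 note: temperature-sensitive mutant grown at 25 °C; plate controls were DMSO-treated mutant yeast for no effect and medium wells lacking yeast for full effect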
# NALP1 inh: inhibitors of NALP1 inflammasome in yeast. S. cerevisiae NALP1/ASC/caspase-1 growth, X-gal OD620, 72 h. inhibition, % at 10 µM. actives 0.61% (n = 280,000). AID 2071; in the data active = inhibition mostly above about 24%, no sharp cut-off; inactive = mostly below about 32%
# tim10-1 conf: tim10-1 yeast growth inhibition, confirmed; inhibition, % at 20 µM; AID 463213; S. cerevisiae tim10-1 ts strain growth, BacTiter-Glo, 24 h; shares compounds with tim10-1 inh; actives 56% (n = 7,400);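 active = inhibition of yeast growth at or above a set limit in either of two repeat tests at 20 µM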;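 note: tim10-1 mutant grown at permissive 25 °C to find synthetic lethal compounds; 0% = DMSO yeast wells and 100% = medium wells without yeast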
# TIM10 conf: TIM10 yeast growth inhibition, confirmed; shares compounds with TIM10 inh; S. cerevisiae tim10 strain growth, BacTiter-Glo luminescence, 24 h; inhibition, % at 10 µM; actives 63% (n = 4,600); AID 463215;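 active = inhibition of yeast growth at or above a set limit in either of two replicates at 10 µM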;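 note: this counterscreen used the strain with wild-type TIM10; 0% = yeast with DMSO and 100% = medium wells lacking yeast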
# tim23-1 confirm: tim23-1 yeast growth inhibition, confirmed; shares compounds with tim23-1 inh; S. cerevisiae tim23-1 growth, BacTiter-Glo luminescence, 24 h; inhibition, % at 20 µM; actives 83% (n = 4,400); AID 463218;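 active = inhibition above about 39% in either of two replicate wells at 20 µM, limit read from the data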;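 note: temperature-sensitive tim23-1 mutant grown at 25 °C; 0% = DMSO wells with yeast and 100% = medium wells without yeast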
# Starred values were filed as active, the others as inactive; nt = no result given. Compounds with a hit are over-represented: about 4.2% of the library has one in this group of screens.
SMILES,V-ATPase pHluor,TIM10 inh,NALP3 yeast inh,tim10-1 inh,tim23-1 inh,NALP1 inh,tim10-1 conf,tim23-1 confirm,others
CCCCn1nnc(NC(=O)c2ccc(-c3cccc(Cl)c3)o2)n1,nt,45*,24,50*,72*,16,51*,74*,TIM10 conf=47*
COc1ccc(S(=O)(=O)N2CCN(CC(O)COc3ccc(CC#N)cc3)CC2)cc1OC (centres undefined),-1,-5,7,1,13,19,nt,nt,
COc1ccccc1NC(=O)c1ccc(-c2ccccc2F)o1,-4,17,15,3,17,-2,nt,nt,
CC(C)N1C(=O)/C(=C/c2nc3ccccc3c(=O)n2-c2ccccc2)c2ccccc21,-1,47*,24,46*,60*,32,40*,58*,TIM10 conf=44*
CCCC(=O)Nn1cnc2c(c1=O)C1(CCCCC1)Cc1ccccc1-2,3,52*,-7,41*,53*,13,44*,52*,TIM10 conf=40*
COc1ccc(OC)c(Nc2nc(-c3ccncc3)nc3ccccc23)c1,11,5,1,20,19,13,nt,nt,
COc1ccc(C(=O)Nc2cc(C(=O)c3ccccc3)c(C)oc2=O)cc1,3,60*,22,66*,45,-4,70*,nt,TIM10 conf=43*
Cc1ccc(S(=O)(=O)NN2C(=O)/C(=C/c3cccc(F)c3)SC2=S)cc1,0,40*,-7,47*,71*,2,28,-24,TIM10 conf=40*
O=C(OCn1ncc(Cl)c(Cl)c1=O)c1ccc(C(F)(F)F)cc1,4,42*,-28,75*,78*,0,74*,79*,TIM10 conf=41*
O=C(Nc1ccccc1N1CCCC1)c1ccc([N+](=O)[O-])o1,-5,52*,17,65*,66*,24,55*,66*,TIM10 conf=45*
C/C(=N\OC(=O)c1ccc(F)cc1)c1ccc(F)c(F)c1,-2,9,30,-7,5,nt,nt,nt,
CCOC(=O)c1ccccc1NC(=O)Cc1c(C(=O)O)n(C)c2ccccc12,1,19,-8,6,19,-6,nt,nt,
CCN(CC)c1ccc(C(=O)NNC(=O)CNC(=O)c2cccs2)cc1,1,8,13,13,14,nt,nt,nt,
C=CCn1c(CNC(=O)c2ccccc2F)nnc1SCC(=O)NC(C)c1ccccc1 (centres undefined),-1,9,21,6,7,4,nt,nt,
COc1ccccc1C(=O)O/N=C(\N)c1ccccc1Cl,2,35,7,41*,52*,31,40*,32,
CN(c1ccccc1)c1ccc(/C=C/[N+](=O)[O-])cc1,-3,nt,nt,nt,nt,94,nt,nt,
COc1ccc([C@]2(C(C)C)ON(c3ccccc3C(F)(F)F)C2=O)cc1,0,0,9,-43,14,nt,nt,nt,
CC1(C)CC(=NOC(=O)c2ccccc2)CC(C)(C)N1O,3,58*,18,58*,68*,29,61*,78*,TIM10 conf=70*
O=C1c2ccccc2C(=O)c2c(O)c(O)cc(O)c21,1,38,45,47*,77*,nt,29,70*,
O=C(COC(=O)Cc1ccccc1F)Nc1cccc(S(=O)(=O)NC2=NCCCCC2)c1,4,8,9,-1,1,-6,nt,nt,
O=C1CCCN1CCCN1CC(C(=O)N(CCO)Cc2ccccc2)CCC1=O (centres undefined),0,-1,-2,4,7,-12,nt,nt,
CC(C)(C)OC[C@H](NC(=O)c1[nH]cnc1C(=O)Nc1ccccc1F)C(=O)OC(C)(C)C,0,nt,nt,nt,nt,nt,nt,nt,
Cc1ccc(CNC(=O)c2ccccc2NC(=O)C2=CSCCO2)cc1,11,18,24,40,24,7,18,nt,
CCCCc1ccc(NC(=O)c2cnccn2)cc1,0,22,15,13,7,6,nt,nt,
CCS(=O)(=O)c1ccc(-c2cccc(NC(=O)c3ccco3)c2)nn1,0,-1,8,25,11,nt,nt,nt,
SMILES,V-ATPase pHluor,TIM10 inh,NALP3 yeast inh,tim10-1 inh,tim23-1 inh,NALP1 inh,tim10-1 conf,tim23-1 confirm,others
COc1ccc(S(=O)(=O)N2CCN(C(=O)c3cc4c(s3)CCCC4)CC2)cc1,1,22,9,54*,50*,nt,39*,57*,
O=C1Nc2ccc(Cl)cc2/C1=C/C1CC=CCC1 (centres undefined),8,59*,-28,78*,64*,31,87*,65*,TIM10 conf=19
O=C(O)c1ccccc1NC1CCCCC1NS(=O)(=O)c1ccccc1 (centres undefined),-3,-1,-5,10,4,22,nt,nt,
O=C(COC(=O)/C=C/C(=O)OCC(=O)NC12CC3CC(CC(C3)C1)C2)NC12CC3CC(CC(C3)C1)C2,3,45*,25,56*,36,14,43*,nt,TIM10 conf=13
C/C(CCc1oc2ccc(Br)cc2c1-c1ccc(C)o1)=N/O,-4,39,14,37,33,25,nt,nt,
Cc1ccc2nc(N3CCN(Cc4nnnn4Cc4ccccc4)CC3)c(C#N)cc2c1,-2,51*,12,58*,32,7,54*,nt,TIM10 conf=-14
FC(F)(F)c1cc(-c2cccs2)nc2nc(N3CCOCC3)sc12,1,-28,27,-28,22,23,nt,nt,
O=C1C=CC(=O)N1N(c1ccccc1)c1ccccc1,0,54*,3,65*,55*,105*,67*,47*,TIM10 conf=61*
O=C(CC1C(=O)N(c2ccccc2)C(=S)N1c1ccccc1)c1ccccc1 (centres undefined),4,49*,-1,47*,52*,31,42*,53*,TIM10 conf=40*
O=C(COc1cccc(NC(=O)c2ccco2)c1)c1ccc(F)cc1,19*,47*,22,42*,55*,-27,32*,71*,TIM10 conf=48*
COc1ccc(S(=O)(=O)N2CCCCCC2)cc1C(=O)NCc1ccc(C)cc1,-3,1,-4,19,30,nt,nt,nt,
CCN=c1sc(C(=O)NCCc2ccccc2)cc(=O)n1CC,-5,43*,23,51*,66*,16*,48*,52*,TIM10 conf=11
CSc1nc2ccccc2nc1N(C)S(=O)(=O)c1ccc(C)cc1,-1,-17,17,-7,23,4,nt,nt,
O=C(NC(=S)Nc1cc(Cl)ccc1N1CCOCC1)c1ccccc1[N+](=O)[O-],-5,45*,32,51*,56*,18,50*,55*,TIM10 conf=47*
Nc1c(Cl)cc2c(c1Oc1ccccc1)C(=O)c1ccccc1C2=O,4,54*,39,52*,66*,-7,20,67*,TIM10 conf=48*
Cc1ccc(C(=O)c2coc3c2C(=O)C(=O)c2ccccc2-3)cc1,-1,97*,-10,93*,85*,2,94*,95*,TIM10 conf=96*
